Assay [1] in a line: NCI Yeast Anticancer Drug Screen. Data for the rad50 strain (AID 155).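 Further: 0% = growth of vehicle-only cultures of the same strain.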 To be noted: S. cerevisiae rad50 strain growth inhibition, stronger effect = higher value. The procedure, abridged:
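Growth of the mutant yeast was measured after compound exposure and referenced to vehicle-treated cultures.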

Assay [2] is described as follows: NCI Yeast Anticancer Drug Screen. Data for the mec2-1 strain (AID 157). Particulars: S. cerevisiae mec2-1 strain, stronger effect = higher value. The procedure, abridged:
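Yeast mec2-1 mutant treated with compound. Readout: growth inhibition vs vehicle controls.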

Assay [3] is described as follows: NCI Yeast Anticancer Drug Screen. Data for the sgs1 mgt1 strain (AID 161).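 Further: 0% = growth of cultures given vehicle only.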 Particulars: S. cerevisiae sgs1 mgt1 strain, stronger effect = higher value. The procedure, abridged: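 Inhibition of yeast growth, normalised to vehicle-treated controls, is reported for a strain bearing genetic alterations in DNA damage repair.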
A short description of assay [4]: NCI Yeast Anticancer Drug Screen. Data for the cln2 rad14 strain (AID 165).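 Further: 0% = growth equal to vehicle treated cultures.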 Particulars: S. cerevisiae cln2 rad14 strain, stronger effect = higher value. In outline: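 cln2 rad14 yeast strain; compound exposure; growth inhibition read vs vehicle controls.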
Assay [5] in a line: NCI Yeast Anticancer Drug Screen. Data for the bub3 strain (AID 167). Particulars: S. cerevisiae bub3 mutant strain, stronger effect = higher value. The procedure, abridged: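 Whole-cell yeast assay. The mutant strain was incubated with compounds, and growth inhibition was determined by comparison with vehicle-treated cells.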
Assay [6] in a line: NCI Yeast Anticancer Drug Screen. Data for the mlh1 rad18 strain (AID 175). Particulars: S. cerevisiae mlh1 rad18 strain growth inhibition, stronger effect = higher value. In outline:
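Yeast w/ defined DNA-repair lesions; compound exposure; growth vs vehicle controls → % inhibition.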

Setting [7] is: at 5.0 µM (retest, dose inferred, filed as 0.5).
Setting [8] is: at 50.0 µM (retest, dose inferred, filed as 5.0).

The structures appear in SMILES notation. Values joined by “and” are separate entries in the source; they are usually repeats but may differ in a detail not shown here. Identical values can stand only once. About 79,000 compounds went through this panel and 15% of them were active in at least one assay; those are over-represented in the sample as a whole. Where a structure was tested more than once in an assay, its records may differ in their call. Active and inactive are the calls of the source. No stated cut-off is given here; in the data, active means growth inhibition above about 70%; inactive means the rest.

Consider `CCn1c2ccccc2c2ccc(N=Cc3ccc(N(C)C)cc3)cc21`, for which the growth inhibition is 1% (inactive) in assay [1] (setting [7]); 78% (active) in assay [1] (setting [8]); 61.6% (inactive) in assay [1] (at 50.0 µM); -1% (inactive) in assay [2] (setting [7]); 17% (inactive) in assay [2] (setting [8]); 41.5% (inactive) in assay [2] (at 50.0 µM). Also, the growth inhibition in assay [3] (setting [7]) was 2% (inactive); in assay [3] (setting [8]) it was 40% (inactive); in assay [3] (at 50.0 µM), 61% (inactive); in assay [4] (setting [7]), 0% (inactive); in assay [4] (setting [8]) it was 45% (inactive); in assay [4] (at 50.0 µM), 27.4% (inactive). The growth inhibition is -3% (inactive) in assay [5] (setting [7]); 25% (inactive) in assay [5] (setting [8]); 70.7% (active) in assay [5] (at 50.0 µM); 5% (inactive) in assay [6] (setting [7]); 37% (inactive) in assay [6] (setting [8]); 47.5% (inactive) in assay [6] (at 50.0 µM).
In the case of `CCOC(=O)C(CN)(c1ccccc1)c1ccccc1`, the growth inhibition was -7% (inactive) in assay [1] (setting [7]); 1% (inactive) in assay [1] (setting [8]); 11.8% (inactive) in assay [1] (at 50.0 µM); -4% (inactive) in assay [2] (setting [7]); 8% (inactive) in assay [2] (setting [8]); -5.4% (inactive) in assay [2] (at 50.0 µM). Also, the growth inhibition in assay [3] (setting [7]) was -4% (inactive); in assay [3] (setting [8]) it was -13% (inactive); in assay [3] (at 50.0 µM), 5.35% (inactive); in assay [4] (setting [7]) it was 2% (inactive); in assay [4] (setting [8]), -12% (inactive); in assay [4] (at 50.0 µM) it was 43.8% (inactive). The growth inhibition in assay [5] (setting [7]) was -4% (inactive); in assay [5] (setting [8]), 0% (inactive); in assay [5] (at 50.0 µM) it was -1.15% (inactive); in assay [6] (setting [7]), -7% (inactive); in assay [6] (setting [8]), -10% (inactive); in assay [6] (at 50.0 µM), 17.1% (inactive).
Take `CC1(C)C(c2ccccc2)=Nc2ccccc21`: the growth inhibition in assay [1] (setting [7]) was 0% (inactive); in assay [1] (setting [8]), 36% (inactive); in assay [1] (at 50.0 µM), 34.1% (inactive); in assay [2] (setting [7]), 3% (inactive); in assay [2] (setting [8]), 89% (active); in assay [2] (at 50.0 µM), 92.6% (active). Further, the growth inhibition was -13% (inactive) in assay [3] (setting [7]); 61% (inactive) in assay [3] (setting [8]); 32.5% (inactive) in assay [3] (at 50.0 µM); -2% (inactive) in assay [4] (setting [7]); 62% (inactive) in assay [4] (setting [8]); 38% (inactive) in assay [4] (at 50.0 µM). For the same compound, the growth inhibition in assay [5] (setting [7]) was 9% (inactive); in assay [5] (setting [8]), 94% (active); in assay [5] (at 50.0 µM), 96.7% (active); in assay [6] (setting [7]) it was -5% (inactive); in assay [6] (setting [8]), 46% (inactive); in assay [6] (at 50.0 µM), 86.2% (active).
As to `CCN(CC)CCOc1ccc2c(C)c(-c3ccccc3)c(=O)oc2c1`, the growth inhibition in assay [1] (setting [7]) was 0% (inactive); in assay [1] (setting [8]), 23% (inactive); in assay [1] (at 50.0 µM), 62% (inactive); in assay [2] (setting [7]) it was -3% (inactive); in assay [2] (setting [8]), 34% (inactive); in assay [2] (at 50.0 µM), 3% (inactive). Further, the growth inhibition in assay [3] (setting [7]) was 10% (inactive); in assay [3] (setting [8]), 38% (inactive); in assay [3] (at 50.0 µM), 34.8% (inactive); in assay [4] (setting [7]), -5% (inactive); in assay [4] (setting [8]), 18% (inactive); in assay [4] (at 50.0 µM) it was -44.8% (inactive). For the same compound, the growth inhibition was -4% (inactive) in assay [5] (setting [7]); 27% (inactive) in assay [5] (setting [8]); 60.8% (inactive) in assay [5] (at 50.0 µM); 2% (inactive) in assay [6] (setting [7]); 30% (inactive) in assay [6] (setting [8]); 21.1% (inactive) in assay [6] (at 50.0 µM).
Take `COc1ccc2cc(C(C)=O)c3ccccc3c2c1`: the growth inhibition in assay [1] (setting [7]) is 11% (inactive); in assay [1] (setting [8]), 93% (active); in assay [1] (at 50.0 µM), 94.2% (active); in assay [2] (setting [7]), -34% (inactive); in assay [2] (setting [8]) it was 95% (active); in assay [2] (at 50.0 µM) it was 86.5% (active). For the same compound, the growth inhibition in assay [3] (setting [7]) is 1% (inactive); in assay [3] (setting [8]), 88% (active); in assay [3] (at 50.0 µM) it was 96.2% (active); in assay [4] (setting [7]), -2% (inactive); in assay [4] (setting [8]), 77% (active); in assay [4] (at 50.0 µM), -8.2% (inactive). The growth inhibition in assay [5] (setting [7]) is -68% (inactive); in assay [5] (setting [8]), 94% (active); in assay [5] (at 50.0 µM), 2.7% (inactive); in assay [6] (setting [7]) it was 2% (inactive); in assay [6] (setting [8]), 95% (active); in assay [6] (at 50.0 µM) it was 97% (active).
As to `O=c1[nH]c(SCc2c(Cl)c(Cl)c(Cl)c(Cl)c2Cl)nc(=S)[nH]1`, the growth inhibition was 1% (inactive) in assay [1] (setting [7]); 76% (active) in assay [1] (setting [8]); 54.1% (inactive) in assay [1] (at 50.0 µM); 10% (inactive) in assay [2] (setting [7]); 44% (inactive) in assay [2] (setting [8]); 38.8% (inactive) in assay [2] (at 50.0 µM). In addition, the growth inhibition in assay [3] (setting [7]) was 3% (inactive); in assay [3] (setting [8]), 95% (active); in assay [3] (at 50.0 µM), 92.8% (active); in assay [4] (setting [7]), -36% (inactive); in assay [4] (setting [8]) it was 67% (inactive); in assay [4] (at 50.0 µM) it was 43.1% (inactive). In addition, the growth inhibition in assay [5] (setting [7]) was 14% (inactive); in assay [5] (setting [8]), 55% (inactive); in assay [5] (at 50.0 µM), 65.8% (inactive); in assay [6] (setting [7]) it was 2% (inactive); in assay [6] (setting [8]), 86% (active); in assay [6] (at 50.0 µM), 70.8% (active).
As to `Clc1ccc(CNCCCNCc2ccc(Cl)cc2)cc1`, the growth inhibition was 80% (active) in assay [1] (setting [7]); 15% (inactive) in assay [1] (setting [8]); 27.8% (inactive) in assay [1] (at 50.0 µM); 100% (active) in assay [2] (setting [7]); 31% (inactive) in assay [2] (setting [8]); 23% (inactive) in assay [2] (at 50.0 µM). In addition, the growth inhibition in assay [3] (setting [7]) was 67% (inactive); in assay [3] (setting [8]), 31% (inactive); in assay [3] (at 50.0 µM), 50.4% (inactive); in assay [4] (setting [7]) it was 49% (inactive); in assay [4] (setting [8]), 13% (inactive); in assay [4] (at 50.0 µM) it was 72% (active). Further, the growth inhibition in assay [5] (setting [7]) was 91% (active); in assay [5] (setting [8]), 20% (inactive); in assay [5] (at 50.0 µM), 27.3% (inactive); in assay [6] (setting [7]), 96% (active); in assay [6] (setting [8]), 13% (inactive); in assay [6] (at 50.0 µM) it was 29.9% (inactive).
Consider `O=C(NC(C(=O)O)c1ccccc1)OCc1ccccc1` (centres undefined), for which the growth inhibition in assay [1] (setting [7]) is -3% (inactive); in assay [1] (setting [8]) it was -3% (inactive); in assay [1] (at 50.0 µM) it was -3% (inactive) and -15.4% (inactive) and 0.9% (inactive); in assay [2] (setting [7]), 1% (inactive); in assay [2] (setting [8]) it was 0% (inactive); in assay [2] (at 50.0 µM), -28.1% (inactive) and -22.8% (inactive) and 0.9% (inactive). Also, the growth inhibition in assay [3] (setting [7]) was -1% (inactive); in assay [3] (setting [8]), -2% (inactive); in assay [3] (at 50.0 µM), -23.6% (inactive) and -3.2% (inactive); in assay [4] (setting [7]) it was 1% (inactive); in assay [4] (setting [8]), -2% (inactive); in assay [4] (at 50.0 µM), -12.2% (inactive) and 88% (active). For the same compound, the growth inhibition in assay [5] (setting [7]) is -1% (inactive); in assay [5] (setting [8]) it was -2% (inactive); in assay [5] (at 50.0 µM) it was -8.4% (inactive) and 21.4% (inactive); in assay [6] (setting [7]), 3% (inactive); in assay [6] (setting [8]), -1% (inactive); in assay [6] (at 50.0 µM) it was -7.9% (inactive) and 2.55% (inactive) and 48.3% (inactive).

(Values after PubChem BioAssay (NCI).)
